# Reference: PubChem BioAssay (NCATS)
# Inconclusive results are not listed. Calls of active or inactive are those of the source. Calls follow the shape of the dose curve; as a rule, active = well fitted cell-killing curve with a large enough effect; inconclusive = small, poorly fitted or top-dose-only effect; inactive = no such curve, though single readings can be large or run the other way.
# Test: qHTS of pediatric cancer cell lines to identify multiple opportunities for drug repurposing: Primary screen for OHS-50 cells (AID 1347103); also: nearly all actives have a fitted effect of over 40% in size
# Conditions: OHS-50 osteosarcoma viability, CellTiter-Glo luminescence, 48 h; series mostly up to 57.3 µM; activity change, negative = cytotoxic: at the top concentration
# Excerpt: Drug repurposing or repositioning has been offered as a strategy for drug development in oncology programs. This approach has special potential for childhood cancers and other rare or orphan diseases, where the expected return on new drug development has been a disincentive to pharmaceuticals.
# In this project we exploit the poly-pharmacology of drugs to discover new indications via phenotypic screening of a panel of 19 well-characterized cell lines derived from solid tumors seen in children and adolescents. The goal is to identify approved drugs with previously unrecognized anticancer properties that has the potential to reveal new mechanisms and biological processes involved in carcinogenesis or drug resistance. We employed a titration-based paradigm (quantitative high-throughput screening or qHTS), where all compounds were tested at multiple concentrations for their effect on cell viability. Concentration-response curves (CRCs) were derived directly from the primary screen, and both potency and efficacy values were used to identify compounds with robust bioactivity profiles. We screened the NIH Chemical Genomics Center (NCGC) Pharmaceutical Collection (NPC) and Mechanism Interrogation Plate (MIPE) small molecule collections of approved and investigational compounds against these cell lines; and measured metabolically active cells after 48 hours of compound treatment as a proxy for cell viability.
# Assay Submitter: Nathalia J. Martinez, National Center for Advancing Translational Sciences, National Institutes of Health, Rockville, MD, USA; email: natalia.martinez@nih.gov
# [1] Shen, M et al. Quantitative high-throughput phenotypic screening of pediatric cancer cell lines identifies multiple opportunities for drug repurposing. Oncotarget 2017 Dec 19;9(4):4758-4772. PMID 29435139.
# The cells were obtained from University of North Carolina (UNC), Pediatric Preclinical Testing Program (PPT), and Coriell Institute (CI).
# qHTS cell viability assay:
# Cells were assayed in growth media at a density of 500-1,000 cells/well. Five microliters of cells were dispensed into 1,536-well, white, solid-bottom, TC-treated plates (Greiner Bio One) using a multidrop dispenser and incubated at 37 degrees C, 5% CO2, under a humidified atmosphere for 5 hours. Twenty-three nanoliters of compounds and controls (neutral control DMSO or positive control bortezomib at final concentration of 2.3 µM) were subsequently transferred by Kalypsys pintool. For primary screens, the MIPE collection was tested at 11-point dilutions (final concentrations range from 0.78 nM to 46 µM) and the NPC collection at 8-point dilutions (final concentrations range from 0.59 nM to 46 µM). Compounds tested in follow-up screens were assayed at 11-point dilutions. Cells were incubated for 48 hours, followed by addition of 3 µL of CellTiter-Glo (Promega). After a 15 min incubation at room temperature, samples were analyzed for luminescence intensity using a ViewLux High-throughput CCD imager equipped with clear filters.
# Potency is read from the fitted curve at half-maximal effect.
SMILES,"activity change, negative = cytotoxic",Potency
Nc1ccc(S(=O)(=O)Nc2ncccn2)cc1,25.8% (inactive),
Nc1nccc(Oc2ccc(NC(=O)c3c[nH]cc(-c4ccc(F)cc4)c3=O)cc2F)c1Cl,,7.69 µM (active)
CNC(=O)c1nn(C)c2c1C(C)(C)Cc1cnc(Nc3ccc(N4CCN(C)CC4)cc3)nc1-2,,1.53 µM (active)
COc1c(N2C[C@@H]3CCCN[C@H]3C2)c(F)cc2c(=O)c(C(=O)O)cn(C3CC3)c12,113% (inactive),
CCN1CCN(CC(=O)Nc2ccc(-c3cccc4c(=O)cc(N5CCOCC5)oc34)c3sc4ccccc4c23)CC1,,0.172 µM (active)
O=C(Nc1cc(C(F)(F)F)cc(C(F)(F)F)c1)c1cc(Cl)ccc1O,,0.432 µM (active)
CCCCCCCCCC(=O)N[C@@H](Cc1c[nH]c2ccccc12)C(=O)N[C@H](CC(N)=O)C(=O)N[C@@H](CC(=O)O)C(=O)N[C@@H]1C(=O)NCC(=O)N[C@@H](CCCN)C(=O)N[C@@H](CC(=O)O)C(=O)N[C@H](C)C(=O)N[C@@H](CC(=O)O)C(=O)NCC(=O)N[C@H](CO)C(=O)N[C@@H]([C@@H](C)CC(=O)O)C(=O)N[C@@H](CC(=O)c2ccccc2N)C(=O)O[C@@H]1C,138% (inactive),
CCOc1cc2ncc(C#N)c(Nc3ccc(F)c(Cl)c3)c2cc1NC(=O)C=CCN(C)C,,0.137 µM (active)
CC(C)(O)c1cc2nc(-c3cnc(N)nc3)nc(N3CCOCC3)c2s1,,0.0306 µM (active)
CC(NCc1ccc2c(c1)nc(NC(=O)c1ccc(-c3cn[nH]c3)s1)n2CC(C)(C)O)C(C)(C)C (stereo not given),,0.485 µM (active)
C=CC(=O)Nc1cc2c(Nc3ccc(F)c(Cl)c3)ncnc2cc1OCCCN1CCOCC1,,7.69 µM (active)
COc1cccc2nc(-c3cccs3)nc(NN3C(=O)C=C(C)C3=O)c12,,1.72 µM (active)
CC(=O)Nc1sc2c(c1-c1nc3ccccc3s1)CNC2,,24.3 µM (active)
CCN(CC)CCCCNc1ncc2cc(-c3cc(OC)cc(OC)c3)c(NC(=O)NC(C)(C)C)nc2n1,,24.3 µM (active)
CCCCc1nc2cc(C=CC(=O)NO)ccc2n1CCN(CC)CC,,0.153 µM (active)
COc1cc2c(Oc3ccc4[nH]c(C)cc4c3F)ncnc2cc1OCCCN1CCCC1,,30.6 µM (active)
COc1cccc(Nc2c(C(N)=O)cnc3c(C)cc(S(=O)(=O)c4cccc(C(=O)N(C)C)c4)cc23)c1,,10.6 µM (active)
O=C(Nc1cn[nH]c1-c1nc2ccc(CN3CCOCC3)cc2[nH]1)NC1CC1,,1.53 µM (active)
c1nc2nc(Nc3ccc(N4CCOCC4)cc3)nc(NC3CCCCC3)c2[nH]1,,2.17 µM (active)
O=C(O)c1ccc2cc(-c3ccc(O)c(C45CC6CC(CC(C6)C4)C5)c3)ccc2c1,,0.243 µM (active)

SMILES,"activity change, negative = cytotoxic",Potency
C1Cc2[nH]nc(-c3nn[nH]n3)c2C1,20% (inactive),
COc1cc2c(Oc3ccc(NC(=O)C4(C(=O)Nc5ccc(F)cc5)CC4)cc3F)ccnc2cc1OCCCN1CCOCC1,,0.385 µM (active)
CCC(=C(c1ccccc1)c1ccc(OCCN(C)C)cc1)c1ccccc1,,21.7 µM (active)
CN(C)CC=CC(=O)Nc1cc2c(Nc3ccc(F)c(Cl)c3)ncnc2cc1O[C@H]1CCOC1,,3.06 µM (active)
CCOC(=O)C1=C(C)NC2=C(C(=O)CC(C)(C)C2)C1c1ccc(-c2ccccc2)cc1 (stereo not given),,19.3 µM (active)
COc1cc(C(=O)NS(=O)(=O)c2ccccc2C)ccc1Cc1cn(C)c2ccc(NC(=O)OC3CCCC3)cc12,,21.7 µM (active)
COC(=O)Nc1ccc(-c2nc(N3CCOCC3)c3cnn(C4CCN(Cc5cccnc5)CC4)c3n2)cc1,,0.109 µM (active)
Nc1nc(NCCNc2ncc(-n3ccnc3)c(-c3ccc(Cl)cc3Cl)n2)ccc1[N+](=O)[O-],,19.3 µM (active)
C#Cc1cccc(Nc2ncnc3cc(OC)c(OCCCCCCC(=O)NO)cc23)c1,,0.485 µM (active)
CN(C)Cc1c(C(=O)NCCOc2ccc(C(=O)NO)cc2)oc2ccccc12,,0.769 µM (active)
C1=CCOCc2cc(ccc2OCCN2CCCC2)Nc2nccc(n2)-c2cccc(c2)OCC1,,2.17 µM (active)
COC(=O)C1=C(C)NC(C)=C(C(=O)OCCN2CCN(C(c3ccccc3)c3ccccc3)CC2)C1c1cccc([N+](=O)[O-])c1 (stereo not given),,15.5 µM (active)
COc1cc2c(Oc3ccc(-c4cnc(Nc5ccc(F)cc5)n(C)c4=O)cc3F)ccnc2cc1OCCCN1CCOCC1,,0.306 µM (active)
Nc1nc(Nc2ccc(S(N)(=O)=O)cc2)nn1C(=O)c1c(F)cccc1F,,9.68 µM (active)
Cn1cc(-c2ccncc2)c(-c2ccc(OCc3ccc4ccccc4n3)cc2)n1,,3.06 µM (active)
Cc1cn2cc(C(=O)N(C)CCO)cc(N[C@@H]3CCOc4cccc(C)c43)c2n1,39.6% (inactive),
Clc1cccc(-c2nnnn2Cc2cccnc2)c1Cl,-3.48% (inactive),
CNc1nccc(-c2cccnc2Oc2cc(C(=O)Nc3cccc(C(F)(F)F)c3)ccc2C)n1,,15.3 µM (active)
O=c1[nH]nc(Sc2ncc([N+](=O)[O-])s2)n1-c1ccc2c(c1)OCCO2,,9.68 µM (active)
COc1ccc(CC2c3cc(OC)c(OC)cc3CC[N+]2(C)CCC(=O)OCCCCCOC(=O)CC[N+]2(C)CCc3cc(OC)c(OC)cc3C2Cc2ccc(OC)c(OC)c2)cc1OC (stereo not given),9.58% [at 11.5 µM] (inactive),
